Measurements: PubChem BioAssay (NCATS)
Results filed as inconclusive are left out. Calls of active or inactive are those of the source. Unless noted, the call rests on the fitted dose curve.

Experiments:
[1] = qHTS assay for small molecule antagonists of peroxisome proliferator-activated receptor delta signaling (AID 588535; active means well fitted inhibition curve with a large enough effect in the signal ratio, with a control signal flat, not every such curve was filed as active; the % refers to the signal ratio;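 on max response: cells co-treated with a PPAR-delta agonist as stimulator during compound exposure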); conditions: HEK293T PPARd-UAS-bla, beta-lactamase FRET ratio, 18 h; 460 nm channel
In short: (§1)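 GeneBLAzer PPAR-delta-UAS-bla HEK293T cells in medium with 2% charcoal/dextran FBS were preincubated 5 hrs at 37 C, then given compounds, incubated 18 hrs at 37 C, and read by CCF4 beta-lactamase fluorescence; IC50 from Hill fits.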

[2] = molecular target: Peroxisome proliferator-activated receptor delta (Homo sapiens) (UniProt Q03181); experiment: as above
Chain of Peroxisome proliferator-activated receptor delta (Homo sapiens) (Q03181 whole entry, looked up): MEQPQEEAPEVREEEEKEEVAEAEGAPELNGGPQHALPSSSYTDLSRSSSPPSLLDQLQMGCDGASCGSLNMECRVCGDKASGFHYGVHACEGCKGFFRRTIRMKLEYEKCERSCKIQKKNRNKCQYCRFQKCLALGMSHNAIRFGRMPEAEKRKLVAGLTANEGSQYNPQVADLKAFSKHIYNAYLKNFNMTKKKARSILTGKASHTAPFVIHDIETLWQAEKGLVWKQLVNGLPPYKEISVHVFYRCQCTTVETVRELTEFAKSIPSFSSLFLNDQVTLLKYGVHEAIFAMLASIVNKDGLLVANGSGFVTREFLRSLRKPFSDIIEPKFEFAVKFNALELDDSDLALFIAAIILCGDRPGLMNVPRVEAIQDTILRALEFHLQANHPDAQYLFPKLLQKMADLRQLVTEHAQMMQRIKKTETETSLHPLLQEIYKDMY
In short: as §1

[3] = molecular target: Peroxisome proliferator-activated receptor gamma (Homo sapiens) (UniProt P37231); experiment: qHTS assay for small molecule agonists of peroxisome proliferator-activated receptor gamma signaling (AID 588536; active means well fitted curve in the direction sought with a large enough effect in the signal ratio, with a control signal flat, not every such curve was filed as active; the % refers to the signal ratio;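 further: 0% = DMSO basal wells and 100% = rosiglitazone at 2 µM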)
Chain of Peroxisome proliferator-activated receptor gamma (Homo sapiens) (P37231 whole entry, looked up): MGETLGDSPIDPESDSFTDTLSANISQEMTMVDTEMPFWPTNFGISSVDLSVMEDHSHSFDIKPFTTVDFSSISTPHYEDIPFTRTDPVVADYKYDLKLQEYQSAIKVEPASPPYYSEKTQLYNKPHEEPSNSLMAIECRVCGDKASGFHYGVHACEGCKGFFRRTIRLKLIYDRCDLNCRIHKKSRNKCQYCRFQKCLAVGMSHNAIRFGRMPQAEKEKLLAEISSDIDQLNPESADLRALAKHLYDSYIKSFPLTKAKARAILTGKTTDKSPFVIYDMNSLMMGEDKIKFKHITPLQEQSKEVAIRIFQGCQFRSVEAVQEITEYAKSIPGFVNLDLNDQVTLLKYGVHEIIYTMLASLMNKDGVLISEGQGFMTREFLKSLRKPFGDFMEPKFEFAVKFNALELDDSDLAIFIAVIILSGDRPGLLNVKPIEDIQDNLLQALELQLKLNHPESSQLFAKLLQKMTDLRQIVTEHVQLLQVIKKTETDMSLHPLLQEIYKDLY
In short: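 Ratiometric blue/green fluorescence (405 nm excitation; 460 and 530 nm emission) from CCF4-loaded HEK293 reporter cells serves as signal. Exposure to test compounds lasts 16 h at 37 C in medium containing 1% charcoal/dextran-treated serum.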

[4] = molecular target: Vitamin D3 receptor (Homo sapiens) (UniProt P11473); experiment: qHTS assay for small molecule antagonists of vitamin D receptor signaling (AID 588541);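 further: receptor activated by calcitriol during compound treatment; series mostly up to about 77 µM; on the % scale 0 is the no-effect control and ±100 the full control effect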
Chain of Vitamin D3 receptor (Homo sapiens) (P11473 whole entry, looked up): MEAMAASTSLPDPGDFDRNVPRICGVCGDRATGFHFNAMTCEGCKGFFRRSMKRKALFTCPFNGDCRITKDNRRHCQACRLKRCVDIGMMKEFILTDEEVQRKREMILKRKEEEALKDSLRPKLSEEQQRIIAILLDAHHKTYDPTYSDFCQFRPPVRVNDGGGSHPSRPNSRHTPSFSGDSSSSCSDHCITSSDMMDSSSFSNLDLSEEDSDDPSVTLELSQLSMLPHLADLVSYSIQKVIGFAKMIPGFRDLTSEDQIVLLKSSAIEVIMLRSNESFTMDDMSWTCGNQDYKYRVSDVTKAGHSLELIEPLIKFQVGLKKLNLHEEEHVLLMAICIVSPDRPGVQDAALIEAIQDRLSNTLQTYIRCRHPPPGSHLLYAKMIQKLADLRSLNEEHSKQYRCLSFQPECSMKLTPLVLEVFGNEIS
In short: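 VDR-UAS-bla HEK293T cells (2000/well, 2% charcoal-stripped FBS) were treated with titrated compounds plus 1-alpha,25-dihydroxyvitamin D3 (50 nM or 3 nM final) for 16 h at 37 C. CCF4 beta-lactamase fluorescence was read; Hill fits gave IC50.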

[5] = molecular target: Vitamin D3 receptor (Homo sapiens) (UniProt P11473); experiment: qHTS assay for small molecule agonists of vitamin D receptor signaling (AID 588543);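 further: 0% = DMSO basal and 100% = reference agonist control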
In short: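 β-lactamase reporter, VDR-UAS-bla HEK293T, agonist mode. Cells plated 5 h at 37 °C, compound titration 16 h at 37 °C, CCF4 dye 2 h RT, ratio 460/530 nm. Hill fit → EC50, efficacy vs 50 nM 1α,25-(OH)2D3.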

[6] = qHTS assay for small molecule agonists of retinoid X receptor alpha signaling (AID 588544); conditions: HEK293T RXRa-UAS-bla, beta-lactamase reporter, 18 h; 530 nm emission
[7] = molecular target: Thyroid hormone receptor beta (Homo sapiens) (UniProt P10828); experiment: qHTS assay for small molecule agonists of thyroid hormone receptor beta signaling (AID 588545);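 further: 0% = DMSO only and 100% = 10 nM T3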
Chain of Thyroid hormone receptor beta (Homo sapiens) (P10828 whole entry, looked up): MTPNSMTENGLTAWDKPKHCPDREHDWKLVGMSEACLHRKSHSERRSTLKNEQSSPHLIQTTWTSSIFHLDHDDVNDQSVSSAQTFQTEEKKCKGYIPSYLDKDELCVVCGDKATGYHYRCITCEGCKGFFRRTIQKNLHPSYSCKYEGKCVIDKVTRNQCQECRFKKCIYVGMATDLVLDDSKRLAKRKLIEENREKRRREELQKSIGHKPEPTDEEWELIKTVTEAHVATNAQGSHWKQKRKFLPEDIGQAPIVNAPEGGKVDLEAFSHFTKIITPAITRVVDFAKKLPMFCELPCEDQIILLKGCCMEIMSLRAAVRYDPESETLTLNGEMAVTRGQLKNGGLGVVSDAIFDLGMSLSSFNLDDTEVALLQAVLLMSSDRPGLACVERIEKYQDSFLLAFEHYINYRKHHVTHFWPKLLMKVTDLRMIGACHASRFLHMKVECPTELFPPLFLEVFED
In short: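 Stimulation of a TR-driven beta-lactamase reporter was quantified in GripTite HEK 293 cells. Compound series ran for 18 hrs; curves were normalized to T3 and DMSO controls and fitted to yield EC50.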

[8] = qHTS assay for small molecule antagonists of retinoid X receptor alpha signaling (AID 588546; active means well fitted inhibition curve with a large enough effect in the signal ratio, with a control signal flat, not every such curve was filed as active; the % refers to the signal ratio;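 further: cells stimulated with 9-cis-retinoic acid as agonist; on the % scale 0 is the no-effect control and ±100 the full control effect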); conditions: HEK293T RXRa-UAS-bla, beta-lactamase ratio, antagonist mode; measured here: W530 green channel, cytotoxicity proxy
In short: (§2)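 Beta-lactamase reporter inhibition, read as CCF4 fluorescence ratio (ex 405, em 460/530 nm) after 2 h at RT. HEK293T UAS-bla cells, 2500/well, were stimulated with 9-cis-RA at 500 or 100 nM final alongside test compound for 18 h at 37 C.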

[9] = molecular target: Retinoic acid receptor RXR-alpha (Homo sapiens) (UniProt P19793); experiment: as above; conditions: HEK293T RXRa-UAS-bla, beta-lactamase ratio, antagonist mode
Chain of Retinoic acid receptor RXR-alpha (Homo sapiens) (P19793 whole entry, looked up): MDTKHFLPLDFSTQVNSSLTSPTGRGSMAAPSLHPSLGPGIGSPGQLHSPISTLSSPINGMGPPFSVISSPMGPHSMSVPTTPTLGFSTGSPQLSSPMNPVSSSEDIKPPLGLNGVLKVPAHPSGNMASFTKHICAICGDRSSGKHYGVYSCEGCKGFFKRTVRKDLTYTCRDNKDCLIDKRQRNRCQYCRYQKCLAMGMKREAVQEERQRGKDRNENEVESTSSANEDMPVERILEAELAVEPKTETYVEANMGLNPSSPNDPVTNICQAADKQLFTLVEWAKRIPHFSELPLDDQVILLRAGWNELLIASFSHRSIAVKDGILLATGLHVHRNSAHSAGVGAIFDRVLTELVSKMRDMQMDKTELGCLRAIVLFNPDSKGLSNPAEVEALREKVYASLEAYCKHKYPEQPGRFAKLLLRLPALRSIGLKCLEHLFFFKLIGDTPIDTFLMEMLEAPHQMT
In short: as §2

[10] = qHTS assay for small molecule agonists of the antioxidant response element (ARE) signaling pathway (AID 651741; active means well fitted activation curve with a large enough effect in the signal ratio; the % refers to the signal ratio; further: potency means the concentration at half of the fitted maximal effect; on activation: % of control where 0% means no effect)
In short: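 ARE-bla HepG2 cells (beta-lactamase reporter under ARE control) were plated at 2,000 cells/well, preincubated 5 h at 37 C/5% CO2, then treated with DMSO-dissolved compounds for 16 h at 37 C; LiveBLAzer B/G FRET substrate added, fluorescence read after 2 h at room temperature.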

[11] = qHTS assay for small molecule activators of the p53 signaling pathway (AID 651743; active means well fitted activation curve with a large enough effect in the signal ratio, not every such curve was filed as active; the % refers to the signal ratio; further: series mostly up to about 92 µM; % of control where 0% means no effect); conditions: HCT-116 p53RE-bla, beta-lactamase FRET ratio, 16 h; activation: stronger effect = higher value
In short: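 p53RE-bla HCT-116 cells with a stably integrated beta-lactamase reporter under p53 response elements were plated, rested 5 hours at 37 C/5% CO2, then exposed to compounds in DMSO for 16 hours at 37 C. LiveBLAzer B/G FRET substrate was read after 2 hours at room temperature.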

[12] = qHTS assay for small molecule activators of the nuclear factor-kappa B (NF-kB) signaling pathway (AID 651749; active means well fitted activation curve with a large enough effect in the signal ratio; the % refers to the signal ratio; further: series mostly up to about 77 µM; % of control where 0% means no effect); conditions: NF-kB-bla ME-180 cells, beta-lactamase FRET ratio, 16 h; activation: stronger effect = higher value
In short: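 ME-180 cells stably carrying a beta-lactamase reporter under an NF-kB response element were exposed to compound or DMSO vehicle for 16 hr at 37C, 5% CO2. Pathway activation was read by FRET, since reporter expression disrupts FRET.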

[13] = qHTS assay for small molecule agonists of the antioxidant response element (ARE) signaling pathway measured by Nrf2-dependant transcriptional activity (AID 720636; active means well fitted curve in the direction sought with a large enough effect in the repeat runs; an effect the other way counts as inactive or inconclusive;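 further: HepG2 cells with an ARE-driven luciferase reporter; % of control where 0% means no effect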)
In short: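 Reporter gene assay, HepG2 ARE-luc: 16 hr compound, 37 C, 5% CO2; read-out luciferase luminescence.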

[14] = qHTS assay for small molecule agonists of the antioxidant response element (ARE) signaling pathway measured by Nrf2-dependant transcriptional activity - cell viability counter screen (AID 720653; active means well fitted curve in the direction sought with a large enough effect in the repeat runs; an effect the other way counts as inactive or inconclusive; further: on the % scale 0 is the no-effect control and ±100 the full control effect); conditions: ARE-bla HepG2 viability, CellTiter-Glo ATP luminescence, 16 h; stronger effect = lower value
In short: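 ARE-bla HepG2 cells (2,000/well) rested 5 hrs at 37C/5% CO2, then exposed to compounds in DMSO for 16 hrs. Viability was read in the same wells as intracellular ATP by luminescence, 30 min at room temperature after reagent addition.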

[15] = qHTS assay for cell viability of the p53RE-bla HCT-116 cell line (AID 743292; active means well fitted curve in the direction sought with a large enough effect; an effect the other way counts as inactive or inconclusive; further: on the % scale 0 is the no-effect control and ±100 the full control effect; nearly all actives have a fitted effect of over 55% in size)
In short: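 Readout: CellTiter-Glo luminescence after 30 min RT. Treatment: compounds in DMSO, 16 h, 37 C. Cells: CellSensor p53RE-bla HCT-116, 4,000/well, preincubated 5 h.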

[16] = molecular target: Nuclear receptor subfamily 1 group I member 2 (Rattus norvegicus) (UniProt Q9R1A7); experiment: qHTS assay for small molecule activators of the rat pregnane X receptor (rPXR) signaling pathway (AID 651751; call rule not given here; further: 0% is about no effect); conditions: rPXR reporter cells, luciferase (One-Glo), 24 h
Chain of Nuclear receptor subfamily 1 group I member 2 (Rattus norvegicus) (Q9R1A7 whole entry, looked up): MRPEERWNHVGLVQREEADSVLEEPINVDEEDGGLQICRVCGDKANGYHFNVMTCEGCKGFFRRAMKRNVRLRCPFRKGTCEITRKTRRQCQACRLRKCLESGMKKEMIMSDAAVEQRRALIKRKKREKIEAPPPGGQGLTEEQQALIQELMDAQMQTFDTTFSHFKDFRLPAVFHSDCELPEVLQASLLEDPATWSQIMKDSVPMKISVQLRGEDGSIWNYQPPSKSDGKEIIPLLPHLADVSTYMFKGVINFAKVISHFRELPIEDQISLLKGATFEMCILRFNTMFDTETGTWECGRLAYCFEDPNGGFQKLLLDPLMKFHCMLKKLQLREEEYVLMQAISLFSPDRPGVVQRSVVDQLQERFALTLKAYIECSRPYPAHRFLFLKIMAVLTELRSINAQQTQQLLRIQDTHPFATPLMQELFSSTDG

[17] = molecular target: Peroxisome proliferator-activated receptor alpha (Homo sapiens) (UniProt Q07869); experiment: qHTS assay for small molecule agonists of the peroxisome proliferator-activated receptor alpha (PPARalpha) signaling pathway (AID 651778; active means well fitted curve in the direction sought with a large enough effect; an effect the other way counts as inactive or inconclusive; further: % of control where 0% means no effect); conditions: PathHunter PPARalpha complementation, chemiluminescence, 6 h; stronger effect = higher value
Chain of Peroxisome proliferator-activated receptor alpha (Homo sapiens) (Q07869 whole entry, looked up): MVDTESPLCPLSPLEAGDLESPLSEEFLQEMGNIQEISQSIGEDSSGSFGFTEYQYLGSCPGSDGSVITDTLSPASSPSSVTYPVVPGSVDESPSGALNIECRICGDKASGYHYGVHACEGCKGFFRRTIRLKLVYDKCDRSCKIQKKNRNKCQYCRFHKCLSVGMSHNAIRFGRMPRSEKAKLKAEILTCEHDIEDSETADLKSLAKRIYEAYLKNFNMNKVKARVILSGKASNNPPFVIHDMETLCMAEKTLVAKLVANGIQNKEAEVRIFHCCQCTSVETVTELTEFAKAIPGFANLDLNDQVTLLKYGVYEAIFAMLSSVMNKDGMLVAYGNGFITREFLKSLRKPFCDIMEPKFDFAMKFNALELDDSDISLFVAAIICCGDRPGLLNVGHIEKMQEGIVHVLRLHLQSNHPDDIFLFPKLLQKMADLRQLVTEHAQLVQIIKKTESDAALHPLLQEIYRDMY
In short: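 Cells plated at 2,000/well and held overnight at 37 C, 5% CO2, then compound added by pin tool for 6 hr; after PathHunter detection reagent and 60 min at room temperature, chemiluminescence from enzyme complementation was read.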

COc1nc(NC(C)C)nc(NC(C)C)n1
21.4%: max response [6]
-4.65%: max response [8]
inactive: Potency [2] | outcome [3] | outcome [4] | outcome [5] | outcome [7] | max response [9] -8.1% | Potency [10] | activation [11] -5.88% | activation [12] -2.09% | outcome [13] | max response [14] 5.54% | Potency [15] | max response [16] -2.09%
7.33%: max response [1]

CCc1cccc(C)c1N(C(=O)CCl)C(C)COC (stereo not drawn)
0.387%: max response [8]
inactive: outcome [4] | outcome [5] | max response [9] -18.8% | activation [11] -2.17% | activation [12] -1.58% | max response [17] -0.424% | max response [14] -0.37% | Potency [15] | max response [16] 14%
active: Potency [10] 24.3 µM

CC(C)OC(=O)Nc1cccc(Cl)c1
-7.86%: max response [6]
inactive: Potency [2] | outcome [3] | outcome [4] | outcome [5] | outcome [7] | max response [9] 4.34% | Potency [10] | activation [11] 1.93% | activation [12] 0.165% | max response [14] -10.2% | Potency [15]
2.77%: max response [1]
-4.63%: max response [8]

O=C(O)COc1cc(Cl)c(Cl)cc1Cl
28.5%: max response [6]
20.3%: max response [8]
15.2%: max response [1]
inactive: Potency [2] | outcome [4] | outcome [5] | max response [9] -33.7% | max response [17] -1.8% | outcome [13] | max response [14] -9.62% | Potency [15] | max response [16] -2.98%
